The values below come from PubChem BioAssay AID932 (The Scripps Research Institute Molecular Screening Center, 2007).

Structures are written as SMILES. Out of some 200,000 compounds screened, about 5,100 (2.5%) were called active.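 Rule for the calls: active = activation above the screen-wide mean activation plus 3 SD (cut at about 130% in these data); inactive = the rest.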 The entries come from a sample that favours actives as a whole.

The experiment is described as follows: potentiators of IFN-gamma driven STAT1 reporter – cell-based, HTS, luciferase reporter, primary screen (AID 932).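 Note: raw ratio to IFN-gamma control signal so 100% means no change and 0% no light.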 The following applies: NIH 3T3 STAT1-luciferase reporter, luminescence, at 5.5 µM, stronger effect = higher value, 100% = IFN-gamma alone, no compound. On the technique in general: Reporter assays use an easily measured gene product as a stand-in for the process of interest.
As to `NC(=O)N1CCc2ccccc21`, the activation (% of control) is 98.2% (inactive).
In the case of `O=C(Nc1cccc(C(F)(F)F)c1)c1ccc(N2CCNCC2)c([N+](=O)[O-])c1`, the activation (% of control) is 90.2% (inactive).
The value for `CC(=NCC1CCCO1)c1c(O)[nH]c(=O)[nH]c1=O` (centres undefined) was 106% (inactive); that for `COc1ccc(NC(=S)Nc2ccccc2Cl)cn1` was 88.6% (inactive); that for `COc1cc(SC)ccc1C(=O)NCCOc1ccccc1Cl` was 141% (active).
For the compound `COc1cc(-c2cc(C(=O)OCC(=O)Nc3ccc4c(c3)OCO4)c3ccccc3n2)cc(OC)c1OC`, the activation (% of control) was 91.2% (inactive).
The figure for `Cc1cccc(C(=O)c2cccc(C)c2)c1` is 103% (inactive); for `CC(=O)c1cnc(SCCN2C(=O)c3ccccc3C2=O)nc1C` it is 95.5% (inactive); for `CC(C)Cc1cc(C(=O)NCCc2ccccc2)no1` it is 130% (active).
The value for `CCc1nnc(NC(=O)Cc2cccs2)s1` was 98.1% (inactive).
As to `COc1ccc(-c2cn3ccsc3n2)cc1`, the activation (% of control) was 135% (active).
For the compound `CCOc1ccc2nc(Nc3nc4ccc(NC(C)=O)cc4s3)sc2c1`, the activation (% of control) is 106% (inactive).
On to `Cc1cccc(-n2c(C)cc(/C=N/NC(N)=S)c2C)c1`, for which the activation (% of control) was 110% (inactive).
The figure for `CCn1nc(C)c(CN2CCN(Cc3ccc(OC)c(C)c3C)C(CCO)C2)c1C` (centres undefined) is 98.9% (inactive); for `Nc1nnnn1CC(=O)N/N=C/c1ccc(-c2cccc(Cl)c2)o1` it is 94.7% (inactive).
Take `COCCCNC(=S)N1CCCC(c2nc3cc(C)c(C)cc3[nH]2)C1` (centres undefined): the activation (% of control) was 140% (active).
The value for `O=c1oc2ccccc2cc1-c1cn(-c2ccccc2)c(=S)[nH]1` was 28.6% (inactive).
The value for `O=C(NC1CC1)c1ccc(-c2ccccc2)cc1` was 131% (active).
The figure for `COc1cc(CN2CCN(Cc3ccc(C)cc3)CC2)c([N+](=O)[O-])cc1OC` is 90.7% (inactive); for `Cc1ccc(/C=C/C(=O)Nc2ccc([N+](=O)[O-])c(NC(=O)/C=C/c3ccc(C)o3)c2)o1` it is 101% (inactive); for `COc1ccc(/C=C/C(=O)Nc2ccc3c(c2)OCCO3)cc1OC` it is 96.8% (inactive).
Take `Cc1ccccc1OCC(O)CN1CCN(c2ccccn2)CC1` (centres undefined): the activation (% of control) was 104% (inactive).
Regarding `CCOC(=O)c1sc(NC(=O)c2ccncc2)nc1C`, the activation (% of control) is 109% (inactive).
The value for `Cc1nn(C)c(C)c1Sc1ccccc1N` was 99.2% (inactive); that for `CCc1nnc(NC(=O)c2cccs2)s1` was 134% (active); that for `Cc1ccc(S(=O)(=O)N2CCC(C(=O)NCC3CCCO3)CC2)cc1` (centres undefined) was 99.9% (inactive).
The value for `COc1cccc(C(=O)NNC(=O)c2ccccc2Br)c1` was 98.2% (inactive); that for `CC(C)C(=O)OCC(=O)Nc1ccc2c(c1)CCC2` was 101% (inactive); that for `COc1cccc(C(=O)Nc2cccnc2)c1OC` was 96.6% (inactive).
